Screens: PubChem BioAssay, National Center for Advancing Translational Sciences (NCATS)
An excerpt weighted towards active compounds, which were near 11% of everything screened.
L3MBTL1 block = L3MBTL1 (human) inhibition; Q9Y468; AlphaScreen L3MBTL1–H3K9me1 peptide binding; Potency, µM (top dose mostly 57.1 µM), without a hit: at the top dose activity, negative = inhibition, most hits filed as inhibitors; 0.66% of 230,000 active; AID 485360; note: % is set by controls: 0 for no effect and ±100 for the full control effect; nearly all actives have a fitted effect of over 60% in size
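First, the protein-peptide complex forms for 30 min at room temperature (L3MBTL1 50 nM, biotinylated H3K9me1 peptide 75 nM). Next, compounds are pin-transferred and incubated 30 min. Finally, AlphaScreen beads are added and read after 30 min.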
HP1b binding inh = blocks HP1-beta chromodomain binding to methylated histone tails; AlphaScreen HP1-beta / biotin-H3K9me3 peptide binding; Potency, µM (series often up to 114 µM), inactives show at the top dose activity change, negative = inhibition, usual class: inhibitors; 0.56% of 390,000 active; note: nearly all actives have a fitted effect of over 70% in size
Target sequence (P83916 whole entry, looked up): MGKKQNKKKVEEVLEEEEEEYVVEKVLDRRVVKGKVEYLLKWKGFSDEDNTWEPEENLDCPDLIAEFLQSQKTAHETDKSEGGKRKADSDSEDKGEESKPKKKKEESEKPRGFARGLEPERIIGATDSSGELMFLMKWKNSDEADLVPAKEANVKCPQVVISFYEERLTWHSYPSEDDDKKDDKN
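AlphaScreen: HP1-beta (50 nM) preformed 30 min with biotin-H3(1-18)K9me3 peptide (50 nM) in PBS pH 7.4, 0.01% Tween-20. Compound added for 30 min at RT, then streptavidin donor/nickel chelate acceptor beads (10 ug/mL) for 30 min.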
BAZ2B inh = inhibitors of human BAZ2B bromodomain; Q9UIF8; AlphaScreen BAZ2B-H3K14Ac peptide displacement; Potency, µM (series often up to 114 µM), for inactives: at the top dose activity change, negative = inhibition, actives largely listed as inhibitors; 4.4% of 360,000 active; AID 504333; note: % is set by controls: 0 for no effect and ±100 for the full control effect; nearly all actives have a fitted effect of over 60% in size
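BAZ2B (50 nM) with biotin-H3(5-23)K14Ac peptide (50 nM) in PBS pH 7.4, 0.01% Tween-20, preformed 30 min, then compound 30 min at room temperature; top concentration 110uM. AlphaScreen streptavidin donor/nickel chelate acceptor beads (10 ug/mL final), 20 min dark, signal read.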
G9a block = inhibitors of human histone lysine methyltransferase G9a; Q96KQ7; 8.8% of 350,000 active; AID 504332; G9a H3K9 monomethylation, AlphaScreen, 2 h; Potency, µM (top dose mostly 102 µM), for the others: at the top dose activity, negative = inhibition, actives largely listed as inhibitors; note: % is set by controls: 0 for no effect and ±100 for the full control effect; nearly all actives have a fitted effect of over 75% in size
Target sequence (Q96KQ7 913-1193 limits assumed): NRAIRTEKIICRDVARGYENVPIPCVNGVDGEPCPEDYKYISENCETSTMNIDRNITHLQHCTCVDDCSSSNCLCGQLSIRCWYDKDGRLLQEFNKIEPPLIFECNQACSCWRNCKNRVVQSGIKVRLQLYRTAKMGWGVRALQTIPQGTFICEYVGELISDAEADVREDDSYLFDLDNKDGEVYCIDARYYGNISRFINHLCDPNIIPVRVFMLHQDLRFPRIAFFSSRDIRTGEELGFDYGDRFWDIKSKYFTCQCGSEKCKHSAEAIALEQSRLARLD
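AlphaScreen read-out: biotin-H3K9 peptide (500 nM) methylation by 20 nM enzyme with 20 uM SAM, 2 h at room temperature after 15 min compound preincubation; anti-monomethyl H3K9 antibody plus donor/acceptor beads, 10 min dark.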
JMJD2A Tudor = JMJD2A Tudor domain (human) inhibition; AlphaScreen JMJD2A-Tudor / H3K4me3 peptide binding; Potency, µM (highest dose often 114 µM), for the others: at the highest dose activity change, negative = inhibition, usual class: inhibitors; AID 504339; 4.4% of 390,000 active; note: % is set by controls: 0 for no effect and ±100 for the full control effect; nearly all actives have a fitted effect of over 50% in size
* marks the source's active call; other numbers are inactive results; [ ] = remark or other dose. Calls come from the whole dose curve; as a rule, active = well fitted inhibition curve with a large enough effect; inconclusive = small, poorly fitted or top-dose-only effect; inactive = no such curve, though single readings can be large or run the other way. Potency is the fitted concentration of half-maximal effect.

How did Cc1ccc(Nc2cc(C(=O)NC3CCCC3)c3ccccc3n2)c(C)c1 do in these assays?
HP1b binding inh: 12.1%; G9a block: -4.0%[59 µM]; JMJD2A Tudor: -21.0%

How did COc1cc(C(=O)Nc2ccncc2)cc(OC)c1OC do in these assays?
L3MBTL1 block: -4.1%; HP1b binding inh: 30.0%; BAZ2B inh: 5.6%; G9a block: -12.3%; JMJD2A Tudor: -3.9%

Results for c1ccc(CN2CCN(CCOCCOc3cccc4ccccc34)CC2)cc1 ?
L3MBTL1 block: -9.5%; HP1b binding inh: 20µM*; BAZ2B inh: 22.4µM*; JMJD2A Tudor: 1.78µM*

How did Cc1cc(OCCCn2c(CCNC(=O)C3CCCCC3)nc3ccccc32)ccc1Cl do in these assays?
HP1b binding inh: 35.3%; BAZ2B inh: -4.1%; G9a block: -34.0%[59 µM]; JMJD2A Tudor: -13.8%

How did Nc1nc(CN2CCCCCC2)nc(Nc2ccc(F)cc2)n1 do in these assays?
HP1b binding inh: 18.7%; BAZ2B inh: 7.08µM*; G9a block: 10µM*; JMJD2A Tudor: 79.4µM*

Results for COc1cc(C(CCN2CCCC2)c2c(OC)cc(OC)c3c2OC(=O)CC3c2ccc(N(C)C)cc2)cc(OC)c1OC (stereo not given) ?
HP1b binding inh: inconclusive; JMJD2A Tudor: 28.2µM*

What do the screens show for `O=C(Cn1cc(SCc2ccccc2F)c2ccccc21)N1CCCCCC1`?
HP1b binding inh: 50.1%; BAZ2B inh: -3.1%; G9a block: -1.4%[59 µM]; JMJD2A Tudor: 4.8%

Results for O=C(CN1CCN(S(=O)(=O)c2ccccc2)CC1)Nc1ccc(Cl)c([N+](=O)[O-])c1 ?
L3MBTL1 block: -3.4%; HP1b binding inh: 6.4%; BAZ2B inh: -4.7%; G9a block: -21.1%[12.7 µM]; JMJD2A Tudor: -21.4%

How did Cc1noc(/C=C/c2cccnc2)c1[N+](=O)[O-] do in these assays?
HP1b binding inh: 26.1%; BAZ2B inh: -23.3%; G9a block: 44.7µM*; JMJD2A Tudor: -10.0%

How did O=C1C=CC(=O)c2c(O)c(N3CCN(CCOCCO)CC3)c(Br)c(O)c21 do in these assays?
HP1b binding inh: 8.91µM*; JMJD2A Tudor: 56.2µM*

What do the screens show for `CC(C(=O)O)n1c2ccccc2c2cnn(C)c(=O)c21` (stereo not given)?
HP1b binding inh: 39.7%; BAZ2B inh: -5.8%; G9a block: 44.7µM*; JMJD2A Tudor: -4.8%

Results for CN1CCN(C(=S)NC(=O)c2ccccc2Cl)CC1 ?
HP1b binding inh: -8.6%; BAZ2B inh: -23.0%; G9a block: 50.1µM*; JMJD2A Tudor: -10.3%

What do the screens show for `Cc1ccc(NC(=O)CN(C)C(=O)COc2cccc3cccnc23)cc1`?
L3MBTL1 block: inconclusive; HP1b binding inh: 2.9%; BAZ2B inh: 50.1µM*; G9a block: inconclusive; JMJD2A Tudor: inconclusive

What do the screens show for `CCc1ccccc1NC(=O)Cn1nc(C)n2cccc2c1=O`?
HP1b binding inh: 11.4%[57 µM]; BAZ2B inh: -27.6%; G9a block: 10.9%; JMJD2A Tudor: -34.2%

What do the screens show for `CCN(CC(=O)Nc1c(C(=O)OC)[nH]c2ccc(Cl)cc12)c1ccc2c(c1)OCO2`?
L3MBTL1 block: -17.6%; HP1b binding inh: inconclusive; BAZ2B inh: 39.8µM*; G9a block: 28.2µM*; JMJD2A Tudor: 56.2µM*

Results for O=C(NCc1ccccc1)C1CCN(C(=O)c2cnn(-c3ccccc3)c2-n2cccc2)CC1 ?
HP1b binding inh: 20.7%; BAZ2B inh: -17.5%; G9a block: -4.1%[59 µM]; JMJD2A Tudor: -15.3%

What do the screens show for `O=[N+]([O-])c1ccccc1/C=C/C=N/Nc1nc(N2CCCCC2)nc(N2CCCCC2)n1`?
L3MBTL1 block: -12.9%; HP1b binding inh: inconclusive; BAZ2B inh: inconclusive; G9a block: 39.8µM*; JMJD2A Tudor: inconclusive

How did CCCCN1C(=O)C2(NNc3ccccc3O2)c2ccccc21 (stereo not given) do in these assays?
HP1b binding inh: -23.1%; BAZ2B inh: 44.7µM*; G9a block: inconclusive; JMJD2A Tudor: inconclusive

Results for CCCc1cc(N2CCN(c3cc(Cl)ccc3C)CC2)n2cnnc2n1 ?
HP1b binding inh: 48.1%; BAZ2B inh: -24.3%; G9a block: 9.9%[59 µM]; JMJD2A Tudor: -24.8%

What do the screens show for `Cn1c(=O)c(Nc2ccc(Cl)cc2)c2c3c(cccc31)C(=O)c1ccccc1-2`?
HP1b binding inh: inconclusive; BAZ2B inh: inconclusive; G9a block: 22.4µM*; JMJD2A Tudor: -27.8%[11.4 µM]

Results for Cc1ccc(OCC(=O)N(Cc2ccc(N(C)C)cc2)CC2CCCO2)cc1C (stereo not given) ?
HP1b binding inh: inconclusive; BAZ2B inh: 31.6µM*; G9a block: 14.1µM*; JMJD2A Tudor: 50.1µM*

How did Cc1ccc(O)c(NC(=O)CCSc2nc(-c3ccco3)cc(C(F)(F)F)n2)c1 do in these assays?
HP1b binding inh: 22.9%; BAZ2B inh: -7.7%; G9a block: 7.0%[59 µM]; JMJD2A Tudor: -12.0%

Results for CC(C)OC(=O)c1ccc(NC(=O)c2ccccc2)cc1 ?
L3MBTL1 block: 10.2%; HP1b binding inh: 39.5%; BAZ2B inh: 10.2%; G9a block: -8.6%[59 µM]; JMJD2A Tudor: 3.4%

How did O=C(Cn1c(=O)c2cccn2c2ccccc21)NCc1ccccc1F do in these assays?
HP1b binding inh: 33.0%; BAZ2B inh: -27.3%; G9a block: inconclusive; JMJD2A Tudor: -31.9%

Results for CCOC(=O)N1CCC(N2C(=O)c3ccc(C(=O)Nc4cccc(OC)c4)cc3C2=O)CC1 ?
HP1b binding inh: 27.1%; BAZ2B inh: -19.2%; G9a block: 16.6%; JMJD2A Tudor: -1.2%

What do the screens show for `CC1CCC(N2CCN(C(=O)c3ccccc3F)CC2)CC1` (stereo not given)?
L3MBTL1 block: -5.6%; HP1b binding inh: inconclusive; BAZ2B inh: 79.4µM*; G9a block: 15.8µM*; JMJD2A Tudor: 28.2µM*

What do the screens show for `O=C1C2=C(C(=O)c3ccccc31)C1O[C@](CCCCN3C(=O)c4ccccc4C3=O)(Cc3c1ccc1ccccc31)O2`?
BAZ2B inh: inconclusive; G9a block: -28.1%[2.33 µM]

Results for O=C(NCCc1ccc(Cl)cc1)c1ccc(CS(=O)(=O)Cc2ccccc2F)o1 ?
HP1b binding inh: 32.5%; BAZ2B inh: -1.0%; G9a block: 4.8%[59 µM]; JMJD2A Tudor: -10.9%

Results for CC1=NN(C(=O)c2ccncc2)C(=O)C1N=Nc1ccc2ccccc2c1 (stereo not given) ?
HP1b binding inh: 25.1µM*; JMJD2A Tudor: inconclusive

Results for CCOC(=O)c1cnc2c(Cl)cc(Cl)cc2c1Nc1cc(C(=O)O)ccc1C ?
HP1b binding inh: 18.3%; BAZ2B inh: -14.5%; G9a block: -41.2%[59 µM]; JMJD2A Tudor: -20.8%

Results for CCCCC1C2C(=O)N(c3ccccc3)C(=O)C2ON1c1ccccc1 (stereo not given) ?
L3MBTL1 block: 3.8%; HP1b binding inh: 54.8%; BAZ2B inh: 0.5%; G9a block: 6.8%; JMJD2A Tudor: -2.3%

What do the screens show for `Cc1ccc(NC(=O)Nc2sc(=S)n(C)c2C)cc1`?
HP1b binding inh: -22.5%; BAZ2B inh: -2.5%; G9a block: 25.1µM*; JMJD2A Tudor: -15.4%
